Source: PubChem BioAssay

target: Streptavidin (Streptomyces avidinii) (UniProt P22629); experiment: streptavidin binders on small-molecule microarray, primary screen, artefact control for SMM compound annotation, biophysical, 635/667 nm fluorescence (AID 1147); conditions: streptavidin binding, higher = more signal;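 also: signal reflects streptavidin binding to arrayed compounds as a control protein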
Sequence (P22629 whole entry, looked up): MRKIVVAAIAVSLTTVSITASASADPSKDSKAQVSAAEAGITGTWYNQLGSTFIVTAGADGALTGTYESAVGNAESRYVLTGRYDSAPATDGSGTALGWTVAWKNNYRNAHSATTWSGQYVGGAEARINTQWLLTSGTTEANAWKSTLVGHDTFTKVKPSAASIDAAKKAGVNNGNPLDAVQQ

**Q.** `CN1C(=O)C2C(C1=O)C1C=C(c3ccc(CO)cc3)C2C(c2cccs2)N1C` (configuration not stated) was tested. Which composite z-score did it give?
**A.** 1.56

**Q.** Which composite z-score does the source give for `NCCCC[C@@H]1NC(=O)[C@H]2C[C@@H](C(=O)NCc3ccc(F)cc3)[C@@H](c3cccc(OCCO)c3)N2C1=O` here?
**A.** -0.0648

**Q.** With `CC(C)(C)OC(=O)CC[C@]1(C(=O)N2CCOCC2)N=C(c2ccc(OCCCO)cc2)O[C@H]1c1ccccc1CN=[N+]=[N-]` as the molecule, how does the composite z-score read?
**A.** 1.08

**Q.** With `CC(C)[C@@H](C(=O)O)n1cc(-c2ccccc2)nn1` as the molecule, how does the composite z-score read?
**A.** 1.23

**Q.** For `NCCCC[C@@H]1NC(=O)[C@H]2C[C@@H](C(=O)NCc3ccc(F)cc3)[C@@H](c3ccc(O)cc3)N2C1=O`, which composite z-score is on record?
**A.** 0.829

**Q.** With `O=C1OCCC=C[C@H]2OC34C=CCN(c5ccc(Cl)cc5)C(=O)[C@H]3N(CCO)C(=O)[C@@H]4C12` (some centres not stated) as the molecule, how does the composite z-score read?
**A.** -1.23

**Q.** `O=C1O[C@@H](c2ccccc2)[C@@H](c2ccccc2)N2[C@@H](c3ccc(O)cc3)[C@]3(C(=O)Nc4ccc(C#CC5=CCCCC5)cc43)[C@@H](C(=O)N3CCCCCCC3)[C@H]12` was tested. Which composite z-score did it give?
**A.** 1.1
